The full list was thinned out, with the strongest signals kept by preference.
How the values were obtained:
Assay in all cases: glycan array binding signal (z-score within array); higher = stronger binding
Conditions in all cases: glycan notation: IUPAC condensed, linker removed
[1] = target: Fuc(a1-2)Gal(b1-3)[Fuc(a1-4)]GlcNAc(b1-2)Man(a1-3)[Fuc(a1-2)Gal(b1-3)[Fuc(a1-4)]GlcNAc(b1-2)Man(a1-6)]Man(b1-4)GlcNAc(b1-4)GlcNAc
Outline: (§1)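 Negative Z-scores can be read as non-binding. The Z-score is calculated within each array and then averaged across arrays of one protein sequence at different concentrations or buffers and across linkers. Arrays, 3228 in all, were curated from the Consortium for Functional Glycomics database and kept only where the protein sequence was available.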

[2] = target: Fuc(a1-2)[GalNAc(a1-3)]Gal(b1-4)GlcNAc
Outline: as §1

[3] = target: Fuc(a1-2)[GalNAc(a1-3)]Gal(b1-4)GlcNAc(b1-2)Man(a1-3)[GalNAc(a1-3)[Fuc(a1-2)]Gal(b1-4)GlcNAc(b1-2)Man(a1-6)]Man(b1-4)GlcNAc(b1-4)GlcNAc
Outline: as §1

[4] = target: Fuc(a1-3)[Gal(b1-4)]GlcNAc
Outline: as §1

[5] = target: Fuc(a1-3)[Gal(b1-4)]GlcNAc(b1-2)Man(a1-3)[Fuc(a1-3)[Gal(b1-4)]GlcNAc(b1-2)Man(a1-6)]Man(b1-4)GlcNAc(b1-4)GlcNAc
Outline: as §1

[6] = target: Fuc(a1-3)[Gal3S(b1-4)]GlcNAc
Outline: as §1

[7] = target: Fuc(a1-3)[GalNAc(b1-4)]GlcNAc
Outline: as §1

[8] = target: Gal(a1-3)Gal(b1-4)[Fuc(a1-3)]GlcNAc(b1-2)Man(a1-3)[Gal(a1-3)Gal(b1-4)[Fuc(a1-3)]GlcNAc(b1-2)Man(a1-6)]Man(b1-4)GlcNAc(b1-4)GlcNAc
Outline: as §1

[9] = target: Gal(b1-3)GalNAc(b1-4)Gal(b1-4)Glc
Outline: as §1

[10] = target: Gal(b1-3)GlcNAc(b1-2)Man(a1-3)[Gal(b1-3)GlcNAc(b1-2)Man(a1-6)]Man(b1-4)GlcNAc(b1-4)[Fuc(a1-6)]GlcNAc
Outline: as §1

[11] = target: Gal(b1-3)[Fuc(a1-4)]GlcNAc(b1-2)Man(a1-3)[Gal(b1-3)[Fuc(a1-4)]GlcNAc(b1-2)Man(a1-6)]Man(b1-4)GlcNAc(b1-4)[Fuc(a1-6)]GlcNAc
Outline: as §1

[12] = target: Gal(b1-4)GlcNAc(b1-2)[Gal(b1-4)GlcNAc(b1-4)]Man(a1-3)[Gal(b1-4)GlcNAc(b1-2)Man(a1-6)]Man(b1-4)GlcNAc(b1-4)GlcNAc
Outline: as §1

Gal3S(b1-4)GlcNAc6S = target: Gal3S(b1-4)GlcNAc6S
Outline: as §1

Gal4S(b1-4)GlcNAc = target: Gal4S(b1-4)GlcNAc
Outline: as §1

[13] = target: GlcNAc(b1-2)Man(a1-3)[GlcNAc(b1-2)Man(a1-6)]Man(b1-4)GlcNAc(b1-4)GlcNAc
Outline: as §1

[14] = target: GlcNAc(b1-4)GlcNAc(b1-4)GlcNAc(b1-4)GlcNAc(b1-4)GlcNAc
Outline: as §1

Kdn(a2-3)Gal(b1-3)GlcNAc = target: Kdn(a2-3)Gal(b1-3)GlcNAc
Outline: as §1

[15] = target: Neu5Ac(a2-3)Gal(b1-3)GalNAc(b1-3)Gal(a1-4)Gal(b1-4)Glc
Outline: as §1

[16] = target: Neu5Ac(a2-3)Gal(b1-4)GlcNAc(b1-6)[Neu5Ac(a2-3)Gal(b1-3)]GalNAc
Outline: as §1

[17] = target: Neu5Ac(a2-3)Gal(b1-4)[Fuc(a1-3)]GlcNAc(b1-3)Gal
Outline: as §1

[18] = target: Neu5Ac(a2-3)Gal(b1-4)[Fuc(a1-3)]GlcNAc(b1-3)Gal(b1-4)GlcNAc
Outline: as §1

[19] = target: Neu5Ac(a2-3)Gal(b1-4)[Fuc(a1-3)]GlcNAc6S
Outline: as §1

[20] = target: Neu5Ac(a2-3)Gal6S(b1-4)GlcNAc
Outline: as §1

[21] = target: Neu5Ac(a2-6)Gal(b1-4)GlcNAc6S
Outline: as §1

[22] = target: Neu5Ac(a2-8)Neu5Ac(a2-3)Gal(b1-4)Glc
Outline: as §1

[23] = target: Neu5Ac(a2-8)Neu5Ac(a2-8)Neu5Ac(a2-8)Neu5Ac(a2-3)[GalNAc(b1-4)]Gal(b1-4)Glc
Outline: as §1

[24] = target: Neu5Ac9Ac(a2-3)Gal(b1-3)GlcNAc
Outline: as §1

[25] = target: Neu5Gc(a2-3)Gal(b1-3)GlcNAc
Outline: as §1

B1: CCL2 (Coprinopsis cinerea), B3GA02 (protein)
chain: MDSPAVTLSAGNYIIYNRVLSPRGEKLALTYPGRQRTPVTVSPLDGSSEQAWILRSYDSNSNTWTISPVGSPNSQIGWGAGNVPVVLPPNNYVWTLTLTSGGYNIQDGKRTVSWSLNNATAGEEVSIGADATFSGRWVIEKV
- glycan array binding signal (z-score) [1]: -0.067
- glycan array binding signal (z-score) [2]: -0.286
- glycan array binding signal (z-score) [3]: -0.269
- glycan array binding signal (z-score) [4]: 0.752
- glycan array binding signal (z-score) [5]: 3.53
- glycan array binding signal (z-score) [6]: -0.279
- glycan array binding signal (z-score) [7]: 4.84
- glycan array binding signal (z-score) [8]: 4.37
- glycan array binding signal (z-score) [9]: -0.293
- glycan array binding signal (z-score) [10]: -0.283
- glycan array binding signal (z-score) [11]: -0.19
- glycan array binding signal (z-score) [12]: -0.268
- glycan array binding signal (z-score) (Gal3S(b1-4)GlcNAc6S): -0.276
- glycan array binding signal (z-score) (Gal4S(b1-4)GlcNAc): -0.26
- glycan array binding signal (z-score) [13]: -0.257
- glycan array binding signal (z-score) [14]: -0.255
- glycan array binding signal (z-score) (Kdn(a2-3)Gal(b1-3)GlcNAc): -0.257
- glycan array binding signal (z-score) [15]: -0.278
- glycan array binding signal (z-score) [16]: -0.27
- glycan array binding signal (z-score) [17]: 5.39
- glycan array binding signal (z-score) [18]: 4.93
- glycan array binding signal (z-score) [19]: 4.45
- glycan array binding signal (z-score) [20]: 4.88
- glycan array binding signal (z-score) [21]: -0.205
- glycan array binding signal (z-score) [22]: -0.275
- glycan array binding signal (z-score) [23]: -0.286
- glycan array binding signal (z-score) [24]: -0.294
- glycan array binding signal (z-score) [25]: -0.282

Reference: the supplement of paper PMC8728848
